30 compounds from the supplement of paper PMC13380429 can be followed below.

Counter-ions that a name gives are not always drawn.

In assay [1] the test system is Vero E6 infected with SARS-CoV-2. In words: morphology score (similarity to uninfected cells); higher = more like uninfected cells. The settings on record: 24 h.
The test system is the same in assay [2]. Nature of the assay: SARS-CoV-2 infection rate relative to infected DMSO; higher = more infection, active = 60 or less. The settings on record: 24 h.

In turn, `CCCCCCCCCCCCCCCCCCCCCCO` [docosanol] (10 µM) showed a morphology score in assay [1] of 0.0474. Further, in assay [2], the SARS-CoV-2 infection rate is 102% (inactive).

The compound `CC(C)(O)CC[C@@H](O)[C@](C)(O)[C@H]1CC[C@@]2(O)C3=CC(=O)[C@@H]4C[C@@H](O)[C@@H](O)C[C@]4(C)[C@H]3CC[C@]12C` [20-hydroxyecdysone] (10 µM) had a morphology score in assay [1] of 0.0401. The SARS-CoV-2 infection rate in assay [2] was 108% (inactive).

`O=S1(=O)N[C@H]2CCCN2c2ccccc21` (10 µM) came in with a morphology score in assay [1] of 0.0127. In addition, in assay [2], the SARS-CoV-2 infection rate is 104% (inactive).

`O=C(NC1CCN(CCCCC2(C(=O)NCC(F)(F)F)c3ccccc3-c3ccccc32)CC1)c1ccccc1-c1ccc(C(F)(F)F)cc1` [lomitapide] (0.833333 µM) showed a morphology score in assay [1] of 0.223. Also, the SARS-CoV-2 infection rate in assay [2] was 87.5% (inactive).

`CCC(NC(C)C)C(O)c1ccc(O)c(O)c1` (stereo not given) [isoetharine] (10 µM) returned a morphology score in assay [1] of 0.128. The SARS-CoV-2 infection rate in assay [2] is 93% (inactive).

Compound `CC(=O)Nc1cccc(-n2c(=O)n(C3CC3)c(=O)c3c(Nc4ccc(I)cc4F)n(C)c(=O)c(C)c32)c1` [trametinib] (0.833333 µM) showed a morphology score in assay [1] of 0.263. Besides, the SARS-CoV-2 infection rate in assay [2] is 89% (inactive).

As for `CO/N=C(\C(=O)N[C@@H]1C(=O)N2C(C(=O)[O-])=C(C[n+]3ccn4ncccc43)CS[C@H]12)c1nsc(N)n1` [cefozopran] (10 µM), the morphology score in assay [1] was 0.0209. The SARS-CoV-2 infection rate in assay [2] was 112% (inactive).

Compound `O=[N+]([O-])c1ccccc1S(=O)(=O)NCC1CCC(CNC[C@H]2CCc3ccccc3C2)CC1` (stereo not given in full) (0.833333 µM) had a morphology score in assay [1] of -0.0186. In assay [2], the SARS-CoV-2 infection rate was 97.5% (inactive).

`O=C(Nc1ccccc1-c1cn2c(CN3CCNCC3)csc2n1)c1cnc2ccccc2n1` (0.833333 µM) displayed a morphology score in assay [1] of 0.075. Further, in assay [2], the SARS-CoV-2 infection rate is 114% (inactive).

`CCn1cc(C(=O)O)c(=O)c2cc(F)c(N3CCNC(C)C3)c(F)c21` (stereo not given) [lomefloxacin] (10 µM) came in with a morphology score in assay [1] of 0.0917. Further, the SARS-CoV-2 infection rate in assay [2] is 96.5% (inactive).

As to `O=C1Nc2ccc(Cl)c3c2C1(CCCCN1CC=C(c2ccc(Cl)cc2)CC1)CCC3` (stereo not given) (0.833333 µM), in assay [1], the morphology score amounted to 0.0484. Also, the SARS-CoV-2 infection rate in assay [2] is 106% (inactive).

With `O=c1ccc2ccccc2o1` [coumarin] (10 µM), the morphology score in assay [1] was 0.114. Also, the SARS-CoV-2 infection rate in assay [2] was 89.5% (inactive).

The compound `C=CC(N)CCC(=O)O` (stereo not given) [vigabatrin] (10 µM) showed a morphology score in assay [1] of 0.188. Also, the SARS-CoV-2 infection rate in assay [2] was 99.5% (inactive).

`CCC(C)(C)C(=O)C(=O)N1CCC[C@H]1C(=O)OCCCc1cccnc1` (10 µM) showed a morphology score in assay [1] of -0.0394. Besides, in assay [2], the SARS-CoV-2 infection rate was 116% (inactive).

As to `C[C@@H]1CCO[C@H]2Cn3cc(C(=O)NCc4ccc(F)cc4F)c(=O)c(O)c3C(=O)N12` [dolutegravir] (10 µM), in assay [1], the morphology score was found to be 0.0816. For the same compound, in assay [2], the SARS-CoV-2 infection rate was 112% (inactive).

For `COc1ccc2nc3cc(Cl)ccc3c(Nc3cc(CN4CCCC4)c(O)c(CN4CCCC4)c3)c2n1` [pyronaridine] (0.833333 µM), the morphology score in assay [1] came out at 0.282. Further, the SARS-CoV-2 infection rate in assay [2] is 100% (inactive).

Consider `CCOC(=O)NNc1nncc2ccccc12` [todralazine] (10 µM), for which the morphology score in assay [1] was found to be 0.0897. For the same compound, the SARS-CoV-2 infection rate in assay [2] is 106% (inactive).

`CCCCOC(=O)c1cc2c(cn1)[nH]c1ccccc12` [beta-CCB] (10 µM) came in with a morphology score in assay [1] of 0.156. The SARS-CoV-2 infection rate in assay [2] was 94% (inactive).

In assay [1], `CC(C)NCC(O)COc1cccc2ccccc12` (stereo not given) [propranolol] (10 µM) displayed a morphology score of 0.148. For the same compound, the SARS-CoV-2 infection rate in assay [2] was 103% (inactive).

`CO/N=C(\C(=O)N[C@@H]1C(=O)N2C(C(=O)O)=C(Cn3ccc(=N)n3CCO)CS[C@H]12)c1csc(N)n1` [Cefoselis sulfate] (10 µM) returned a morphology score in assay [1] of 0.115. Also, the SARS-CoV-2 infection rate in assay [2] is 101% (inactive).

In turn, `Cn1c(=O)c2c(ncn2CC2OCCO2)n(C)c1=O` [doxofylline] (10 µM) registered a morphology score in assay [1] of -0.118. Also, the SARS-CoV-2 infection rate in assay [2] was 106% (inactive).

For the compound `C#CCN1C(C)=C(C(=O)OC)C(c2cccc([N+](=O)[O-])c2)C(C(=O)OCC)=C1C` (stereo not given) (10 µM), the morphology score in assay [1] stood at 0.0591. Further, the SARS-CoV-2 infection rate in assay [2] was 87.5% (inactive).

Consider `O=C(NCCO)c1cccc(-c2cc(Nc3ccc(OC(F)(F)F)cc3)ncn2)c1` (10 µM), for which the morphology score in assay [1] was -0.0129. Also, the SARS-CoV-2 infection rate in assay [2] is 98.5% (inactive).

With `Cc1ncc(CN2CC=C(c3ccccc3)CC2)c(N)n1` (10 µM), the morphology score in assay [1] amounted to 0.0617. In assay [2], the SARS-CoV-2 infection rate was 108% (inactive).

On to `CCN(CC)C(=O)/C(C#N)=C/c1cc(O)c(O)c([N+](=O)[O-])c1` [entacapone] (10 µM), for which, in assay [1], the morphology score is 0.149. Besides, the SARS-CoV-2 infection rate in assay [2] was 102% (inactive).

In assay [1], `CCCCCCCC/C=C\CCCCCCCC(=O)NCc1ccc(O)c(OC)c1` [olvanil] (10 µM) gave a morphology score of 0.22. For the same compound, the SARS-CoV-2 infection rate in assay [2] was 96% (inactive).

Compound `CCCOC(C(=O)OC1CCN(C)CC1)(c1ccccc1)c1ccccc1` [propiverine] (10 µM) came in with a morphology score in assay [1] of 0.677. The SARS-CoV-2 infection rate in assay [2] was 41% (active).

For the compound `CCCOc1ccc(S(=O)(=O)N2CCN(CCO)CC2)cc1-c1nc2c(CCC)cn(CC)c2c(=O)[nH]1` [mirodenafil] (10 µM), in assay [1], the morphology score stood at 0.127. The SARS-CoV-2 infection rate in assay [2] is 95.5% (inactive).

The compound `CC(C)(C)NC(=O)N[C@H](C(=O)N1C[C@H]2[C@@H]([C@H]1C(=O)NC(CC1CCC1)C(=O)C(N)=O)C2(C)C)C(C)(C)C` (stereo not given in full) [Boceprevir] (10 µM) had a morphology score in assay [1] of 0.133. In assay [2], the SARS-CoV-2 infection rate is 100% (inactive).

In turn, `CCn1c(N)c(C(=O)NC)c(=O)c2ccc(C#C[C@@](C)(O)COC)nc21` (10 µM) had a morphology score in assay [1] of 0.464. Besides, the SARS-CoV-2 infection rate in assay [2] was 92% (inactive).
